Assay results reported in PubChem BioAssay (NCI).
Several values for one entry are separate records, joined by “and”; a condition that tells them apart may be missing. Equal entries are not always repeated. The panel holds about 83,000 compounds, 20% with a hit somewhere; the sample as a whole holds those more often.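 96-well plates, one dose, 48 hours. Percent growth reported; active if below 10.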 Activity calls are given as the source filed them.

system: HL-60(TB) leukemia; assay: NCI-60 one-dose screen, 48 h (100 = growth as untreated, 0 = no growth, -100 = all killed); settings: 10 µM unless noted

SMILES | growth
O=C(/C=C/CN1CCOCC1)Nc1cc2c(Nc3ccc(F)c(Cl)c3F)ncnc2cc1OCCOC(F)F | 76.9% (inactive)
CCN(CC)CCOc1ccc(-c2nc3cc(Cl)ccc3s2)cc1 | -74.2% (active)
CC1=C(CC(=O)c2cccc([N+](=O)[O-])c2)C(=O)c2ccccc2C1=O | 1.83% (active)
CCOC(=O)c1c(/C=C/C(=O)O)nc2ccccc2c1/C=C/c1ccccc1 | 8.28% (active)
COc1cc(NCCCCC(C)N)c2nccc(C)c2c1 (stereo not given) | 96.7% (inactive)
CN1[C@@H]2CC[C@H]1/C(=C\c1ccccc1)C(=O)/C2=C/c1ccccc1 | 37% (inactive)
COc1cc2c3c(c4c5ccccc5[nH]c4c2c(OC)c1OC)C(=O)N(CCN1CCOCC1)C3=O | 69% (inactive)
COc1ccc(-c2c3c(N)c4c(nc3nc3c2c(C)nn3-c2ccccc2)CCCCC4)cc1 | 49.3% (inactive)
O=c1oc2c(cnc3ccccc32)cc1-c1ccsc1 | 96.7% (inactive)
O=C(c1ccccc1)C1OC1c1ccc([N+](=O)[O-])cc1 (stereo not given) | 61.6% (inactive)
CCCCOc1ccc(/C=N/NC(N)=S)cc1 | 60.5% (inactive)
Cc1[nH]c2ncnc(Oc3ccc(NC(=O)Nc4ccc(Cl)c(C(F)(F)F)c4)cc3)c2c1C | 65.6% (inactive)
O=C(Nc1ccc(C(=O)O)c(O)c1)c1ccccc1 | 99% (inactive) and 105% (inactive)
O=C(Nc1ccc(-n2ccc3c(NC(=O)c4ccccc4)ncnc32)cc1)Nc1cccc(Cl)c1Cl | 62.9% (inactive)
Clc1ccc2c(NCCNc3nc(N4CCCCC4)nc4ccccc34)ccnc2c1 | -61.2% (active)
Nc1c(N)c2ccccc2c2ccccc12 | 104% (inactive)
C=C(C)[C@@H]1CC[C@]2(C(=O)O)CC[C@]3(C)[C@H](CC[C@@H]4[C@@]5(C)C/C(=C/c6ccc(OC)cc6)C(=O)C(C)(C)[C@@H]5CC[C@]43C)[C@@H]12 | 2.12% (active)
Nc1ccc(N2CCOCC2)cc1 | 81.8% (inactive)
O=C(N/N=C/c1ccccc1O)C(O)(c1ccccc1)c1ccccc1 | 35% (inactive)
CSc1nc2sc3c(c2c(=O)n1-c1ccc([N+](=O)[O-])cc1)CCCCC3 | 97.7% (inactive)

SMILES | growth
C=CCOc1c(Br)cc(Br)cc1Br | 76.2% (inactive)
COc1cc2c(cc1OCCCCC(=O)Nc1ccc(-c3nc4ccccc4s3)cc1)N=C[C@@H]1CCCN1C2=O | -47.2% (active)
CC(C)(C)n1cc(-c2ccnc(NCCNS(=O)(=O)c3cccc(F)c3)c2)c(-c2ccccc2)n1 | 73.5% (inactive)
O=C(O)c1cn(C2CC2)c2cc(N3CCN(C(=O)N(c4ccccc4)c4nc(-c5ccccc5)cs4)CC3)c(F)cc2c1=O | -39.9% (active)
O=C(/C=C/c1cn(-c2ccccc2)nc1-c1ccc([N+](=O)[O-])cc1)c1ccc(Cl)cc1 | 69.1% (inactive)
O=C1NC(=O)c2c1c1c3ccccc3ccc1c1[nH]c3ccc(Br)cc3c21 | 18.7% (inactive)
Oc1ccc(Cl)cc1-c1cc(-c2ccccc2Cl)[nH]n1 | 46.6% (inactive)
CCOc1ccc(C(=O)Cc2ccccc2)cc1 | 97.4% (inactive)
Cn1cc(-c2nc(-c3c[nH]c4ccncc34)cs2)c2ccccc21 | -41.9% (active)
Cn1cc(-c2csc(-c3cn(CCNC(=O)OC(C)(C)C)c4ccccc34)n2)c2cccnc21 | 45.9% (inactive)
CC(=O)NC1C(O[C@H]2C[C@H]3[C@@H]4CC=C5C[C@@H](O)CC[C@]5(C)[C@H]4CC[C@]3(C)[C@H]2[C@H](C)C(=O)CCC(C)C)OCC(O)C1O (stereo not given in full) | 10.1% (inactive)
COC(=O)[C@H]1[C@H]2C[C@@H]3c4[nH]c5cc(OC)ccc5c4CCN3C[C@H]2C[C@@H](OC(=O)/C=C/c2cc(OC)c(OC)c(OC)c2)[C@@H]1OC | -40.1% (active)
COc1cccc(C2=NN3C(C2)c2cc(Br)cc(OC)c2OC32CCN(Cc3ccccc3)CC2)c1 (stereo not given) | 103% (inactive)
CCN(CC)CCOc1ccc(/C=N/Nc2nc3c([nH]2)c(=O)n(C)c(=O)n3C)cc1 | 97.3% (inactive) and 115% (inactive)
COc1ccc(NC(=O)CSc2nc(C)c(C(C)=O)n2-c2ccc(Cl)cc2)cc1 | 103% (inactive)
COc1cccc(NC(=O)c2cccc(-c3cc(=O)c4c(OC)c(OC)c(OC)cc4o3)c2)c1 | 68.7% (inactive)
COC(=O)CCC(=O)C(=O)OC | -21% [10 mM] (active)
Cc1cc2c(F)c(Oc3ncnn4cc(OC[C@@H](C)OC(=O)[C@H](C)N)c(C)c34)ccc2[nH]1 | 12.6% (inactive)
CCCCCCCCCCCCCCCc1cc(O)ccc1N | -45.5% (active) and -6.54% (active)
N#CSCC1CC(O)(c2ccccc2)C(c2ccccc2)C(c2ccc(F)cc2)O1 (stereo not given) | -24.7% (active)
